molecular target: Solute carrier family 2, facilitated glucose transporter member 1 (Homo sapiens) (UniProt P11166); assay: ST_JUDE_LEISH: Cytotoxicity at 2uM final concentration against transgenic Leishmania Mexicana promastigotes LmGLUT1 that are glucose transport deficient and complemented with the human glucose transporter GLUT1. Activity is measured by DNA content using SYBR green in vitro; type: functional
Sequence (P11166 whole entry): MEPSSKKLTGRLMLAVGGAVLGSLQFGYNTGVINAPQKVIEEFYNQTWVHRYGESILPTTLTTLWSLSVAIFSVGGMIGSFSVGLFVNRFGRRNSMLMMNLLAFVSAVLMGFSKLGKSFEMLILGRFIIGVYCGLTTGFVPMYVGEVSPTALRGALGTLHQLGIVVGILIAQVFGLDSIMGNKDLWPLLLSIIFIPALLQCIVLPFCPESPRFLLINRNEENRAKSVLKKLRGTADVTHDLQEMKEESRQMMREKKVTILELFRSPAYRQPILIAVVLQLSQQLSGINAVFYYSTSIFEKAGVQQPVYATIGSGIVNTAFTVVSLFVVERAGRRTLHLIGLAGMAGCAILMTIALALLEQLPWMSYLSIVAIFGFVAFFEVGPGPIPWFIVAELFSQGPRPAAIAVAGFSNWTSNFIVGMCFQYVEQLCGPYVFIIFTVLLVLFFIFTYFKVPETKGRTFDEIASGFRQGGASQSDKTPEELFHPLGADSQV

Compared with `CC(C)c1ccc(CN2CCC(CNC(=O)c3cc(-c4cccc(F)c4)cs3)C2)cc1` (centres undefined), `CC(C)(C)c1ccc(CN2CCC(NC(=O)c3ccc(-c4cccc(F)c4)s3)CC2)cc1` is lower in inhibition: 0.2% for the first, -0.34% for the second.

Compared with `Cc1ccc(CNC(=O)[C@H](CCCN)Nc2cc(C)nc(NCC3CCCCC3)n2)cc1`, `Cc1cc(NCC2CCN(CC3CCCCC3)C2)nc(Nc2ccc(Cl)cc2)n1` (centres undefined) is higher in inhibition: 1.46% for the first, 7.03% for the second.

Going from `CC(=O)Nc1ccc(CN2CCC(NC(=O)c3ccc(-c4cccc(Cl)c4)s3)CC2)cc1` to `CC(C)(C)c1ccc(CN2CCC(NC(=O)c3ccc(-c4cccc(C(F)(F)F)c4)s3)CC2)cc1`, the inhibition falls from 2.01% to 1.56%.

Going from `CCCC(CNCc1cccc(OCC)c1)CNc1cc(=O)c2ccccc2[nH]1` (centres undefined) to `CCCC(C)NC(=O)/C=C/c1ccccc1-c1cccc(OC)c1` (centres undefined), the inhibition falls from -0.5% to -0.91%.

Compared with `Cc1ccc(NC(=O)N2CCCN(CCCCCNC(=O)/C=C/c3ccc(Cl)c(Cl)c3)CC2)cc1C`, `Cc1ccc(NC(=O)N2CCCN(CCCCCNC(=O)/C=C/c3ccc(Cl)c(Cl)c3)CC2)cc1` is lower in inhibition: -0.69% for the first, -1.97% for the second.

Compared with `CC(C)C(=O)NC(c1ccc(N(C)C)cc1)c1cc(Cl)c2cccnc2c1O` (centres undefined), `COc1ccccc1N1CCN(C(C(=O)NCc2ccc3c(c2)OCO3)c2ccc(C)cc2)CC1` (centres undefined) is lower in inhibition: 3.89% for the first, -0.94% for the second.

Compared with `COc1ccc2nccc([C@@H](O)CN3CCC(NC(=O)c4ccc(Oc5ccccc5)cc4)CC3)c2c1`, `COc1ccc2nccc([C@@H](O)CN3CCC(NC(=O)C(c4cc5ccccc5o4)N4CCN(C(c5ccccc5)c5ccccc5)CC4)CC3)c2c1` (some centres undefined) is lower in inhibition: 3.02% for the first, 3.01% for the second.

Compared with `COc1ccc(-c2ccc(CN(C)C3CCC(NC(=O)c4cc5ccccc5[nH]4)CC3)cc2)cn1` (centres undefined), `Cn1nccc1C(=O)NCCNCc1ccc(-c2cccc(-c3nc4cc(F)ccc4[nH]3)c2)cc1` is higher in inhibition: -1.44% for the first, -0.28% for the second.

Compared with `CC(C)(C)c1cc2cc(Nc3ccnc4cc(-c5nccs5)ccc34)ccc2[nH]1`, `Nc1ncc(-c2ccsc2)c2ccc(-c3cnc[nH]3)cc12` is lower in inhibition: 6.8% for the first, 1.46% for the second.

First: COCCn1ccc2c3c(N)nc(N)nc3ccc21
Second: COc1ccc(-c2nnc(Sc3ccc(C#N)c([N+](=O)[O-])c3)n2CCC(C)C)cc1
The inhibition of the first is lower: 0.38% for the first, 5.19% for the second.

Compared with `O=C(NCC(=O)N1CCC[C@H]1C(=O)O)[C@@H](Cc1ccccc1)NC(=O)[C@@H]1CCCN1C(=O)CCCc1ccc(O)cc1`, `N#Cc1ccccc1S(=O)(=O)N1CCCC(CNC(=O)[C@H](CC2CCCCC2)NC(=O)c2cc3ccccc3s2)C1` (some centres undefined) is higher in inhibition: -2.68% for the first, 1.08% for the second.

Compared with `O=C(Nc1cccc(CN2CCCN(Cc3cccc(O)c3)CC2)c1)c1cc2ccccc2s1`, `CN1CCCN(Cc2cccc(-c3ccc(NC(=O)c4cccc(Cl)c4)cc3)c2)CC1` is higher in inhibition: -0.14% for the first, 71.1% for the second.

Going from `CCOc1ccc(C2CCN(CCN3CCC(NC(=O)c4ccc(-c5ccc(C(F)(F)F)cc5)cc4)CC3)CC2)c(OCC2CC2)c1` to `CCCCN1CCN(c2cc(NS(=O)(=O)c3ccc(C(=O)Nc4ccc(C(F)(F)F)cc4)cc3)ccc2OC)CC1`, the inhibition falls from 3.99% to 3.79%.

First: Cc1ccccc1OCCCN1CCN(CC(c2ccc(F)cc2)N2CCN(C(C)C)CC2)CC1 (centres undefined)
Second: Cc1cc(F)ccc1-c1nc(NCCCN2CCCC2=O)nc2c1ccc(=O)n2-c1c(F)cccc1F
The inhibition of the first is lower: 13.1% for the first, 15.4% for the second.

Compared with `CCOc1cc(C(=O)Nc2ccc3nc(N(CC)CC)cc(C)c3c2)cc(OCC)c1OCC`, `CS(=O)(=O)Nc1cccc(-c2cnc3[nH]cc(-c4cc(N)cc(C(=O)O)c4)c3c2)c1` is higher in inhibition: -0.12% for the first, 0.76% for the second.

Going from `O=C(/C=C/c1ccc(Cl)c(Cl)c1)NCCCCCN1CCC(NC(=O)Nc2cccc(C(F)(F)F)c2)CC1` to `Cc1ccc(OCC2CCN(c3ncc(C(=O)NCCCN4CCCC4=O)cc3Cl)CC2)cc1`, the inhibition rises from -1.91% to 1.15%.

Compared with `O=C(Nc1cccnc1)c1ccc(-c2cc3ccncc3cc2OC2CCNCC2)s1`, `O=[N+]([O-])c1ccc(-n2nc(-c3cccnc3)n(Cc3ccco3)c2=S)c(Cl)c1` is lower in inhibition: 2.38% for the first, 1.31% for the second.

Going from `CC(C)CNc1c2c(nc3cnn(-c4c5c(nc6cn[nH]c46)CCCC5)c13)CCCC2` to `Fc1ccc2[nH]c(-c3ccc(-c4ccc(CNCc5cnn(-c6ccccc6)n5)cc4)cc3)nc2c1`, the inhibition rises from -3.17% to 1.68%.

First: CCCCCN1C(=O)C(c2ccccc2)(c2ccccc2)N=C1N
Second: CCCCCC(C)(C)NC[C@@H](O)[C@H](Cc1ccccc1)NC(=O)c1cc(NCC)cc(N2CCCC2=O)c1
The inhibition of the first is higher: 4.32% for the first, -0.4% for the second.

For `CCN(CC)CCN(Cc1ccc(-c2ccc(C(F)(F)F)cc2)cc1)C(=O)CN1C(CCc2cccc(F)c2F)=NS(=O)(=O)c2ccccc21`, the inhibition was -0.85%.

From ChEMBL document CHEMBL3433997, “St. Jude Leishmania screening dataset” (2016)
